Reference: PubChem BioAssay (EPA / NIEHS)
Active and inactive are the calls of the source. How the source made its calls: active means hit-call score of the fitted dose curve at least 0.9, where 1 is the maximum; inactive means score below 0.9.

Test: Tanguay_ZF_120hpf_MO24: Oregon State University Tanguay Lab 24 Hour Post-fertilization zebrafish Assay for Mortality (AID 2284389)
Protocol: Tanguay_ZF_120hpf is a whole embryo, multiplexed endpoint assay using zebrafish larvae exposed for 120 hours post fertilization on a 96-well plate.Tanguay_ZF_120hpf_MO24 is one of one assay component(s) measured or calculated from the Tanguay_ZF_120hpf assay. It is designed to make measurements of zebrafish development as detected with brightfield microscopy of developing zebrafish embryos.Data from the assay component Tanguay_ZF_120hpf_MO24 was analyzed into 1 assay endpoints. This assay endpoint, Tanguay_ZF_120hpf_MO24, was analyzed in the positive analysis fitting direction relative to DMSO as the negative control and baseline of activity. Using a type of viability reporter, gain-of-signal activity can be used to understand changes in developmentals as they relate to the whole embryo. To generalize the intended target to other relatable targets, this assay endpoint is annotated to the zebrafish development intended target family, where the subfamily is embryonic mortality.
Zebrafish husbandry: Tropical 5D wild-type adult zebrafish were housed in at an approximate density of 1000 per 100 gallon tank at the Sinnhuber Aquatic Research Laboratory, Oregon State University, Corvallis, OR. Each tank was kept at standard laboratory conditions of 28C on a 14-h light/10-h dark photoperiod in fish water consisting of reverse osmosis water supplemented with a commercially available salt (Instant Ocean). Spawning funnels were placed into the tanks the night prior, and embryos were collected and staged. To increase bioavailability, the chorion was enzymatically removed using pronase (63.6mg/ml, >/= 3.5U/mg, Sigma-Aldrich: P5147) at 4 hours post fertilization (hpf) using a custom automated dechorionator.Chemical exposures: Six hpf dechorionated embryos were placed 1 embryo per well in a 96-well plate prefilled with 90 ul of EM using automated embryo placement systems (AEPS). Ten microliters of each row of dilution plate 2 was added to 2 exposure plates. The final DMSO concentration used was 0.64% (vol/vol). Thirty-two embryos were also exposed to 5uM trimethyltin chloride (positive control). Plates were sealed to prevent evaporation and foil covered to reduce light exposure and kept in a 28C incubator. Embryos were statically exposed until 120 hpf. At 24 hpf, embryos were assessed for photomotor response using a custom photomotor response analysis tool (PRAT) and for developmental toxicity endpoints (MO24: mortality at 24 hpf, DP: developmental progression, SM: spontaneous movement, and NC: notochord distortion). At 120 hpf, locomotor activity was measured using Viewpoint Zebralab and assessed for 13 endpoints. Zebrafish acquisition and analysis program (ZAAP), a custom program designed to inventory, acquire, and manage zebrafish data, was used to collect developmental endpoints as either present or absent (i.e., binary responses were recorded). If mortality occurred for an embryo (at either 24 or 120 hpf), the non-mortality endpoints were not measured.
With `OCC(F)(F)OC(F)(F)C(F)(F)OC(F)(F)C(F)(F)OC(F)(F)F` the outcome was “inactive”. With `CC(O)C(F)(F)C(F)(F)F` (centres undefined) the outcome was “inactive”. In the case of `O=C(O)C(F)(OC(F)(F)C(F)(F)C(F)(F)F)C(F)(F)F` (centres undefined), the outcome is reported as “inactive”. With `O=C(O)C=CC(F)(C(F)(F)F)C(F)(F)F` the outcome was “inactive”. In the case of `FC(F)(F)C(F)(C(F)(F)F)C(F)(F)C(F)(F)CC1CO1` (centres undefined), the outcome is reported as “inactive”. With `C=CC(=O)OCC(F)(F)C(F)F` the outcome was “inactive”. With `O=C(O)C(F)(F)OC(F)(F)C(F)(F)OC(F)(F)F` the outcome was “inactive”. For `COC(=O)C(F)(F)C(F)(F)OC(F)(C(F)(F)F)C(F)(F)OC(F)=C(F)F` (centres undefined), the AC50 was 21.4 µM (active). With `NC(=O)C(F)(F)C(F)(F)F` the outcome was “inactive”. With `O=C(O)C(F)(F)C(F)(F)C(=O)O` the outcome was “inactive”. With `O=S(=O)(F)C(F)(F)C(F)(F)C(F)(F)C(F)(F)C(F)(F)C(F)(F)C(F)(F)C(F)(F)F` the outcome was “inactive”. With `O=C(O)C(F)(F)OC(F)(F)C(F)(F)OC(F)(F)C(=O)O` the outcome was “inactive”. With `OCC(F)(F)OC(F)(F)C(F)(F)OC(F)(F)CO` the outcome was “inactive”. For `OCC(F)(F)OC(F)(F)C(F)(F)OC(F)(F)C(F)(F)OC(F)(F)CO`, the AC50 was 64.9 µM (active).
